Most compounds without a hit are left out; they make up all but 1.1% or so of the library.
Glioma ERSR ind = induces the endoplasmic reticulum stress response in human glioma cells | U87-MG GRP78 promoter luciferase reporter, 16 h | Potency, µM, inactives show top-dose activation, hits mostly activators | 420,000 compounds, 0.02% hits; also: series mostly up to about 76 µM; % of control where 0% means no effect; nearly all actives have a fitted effect of over 35% in size
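Stably transfected U87-MG glioma cells carrying a GRP78-based luciferase sensor; 16 h compound incubation. Luminescence end-point read 10 min after Bright-Glo addition at room temperature.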
Anesthetic bind = candidate novel general anesthetic via apoferritin binding; apoferritin/1-aminoanthracene competitive binding, fluorescence; 350,000 compounds, 0.074% hits; Potency, µM (highest dose often 77.5 µM), without a hit: at the top dose activity change, negative = displacement, most hits filed as inhibitors; also: % is scaled to controls: 0 for no effect and ±100 for the full control effect; nearly all actives have a fitted effect of over 20% in size
Target sequence (P02791 2-175 limits assumed): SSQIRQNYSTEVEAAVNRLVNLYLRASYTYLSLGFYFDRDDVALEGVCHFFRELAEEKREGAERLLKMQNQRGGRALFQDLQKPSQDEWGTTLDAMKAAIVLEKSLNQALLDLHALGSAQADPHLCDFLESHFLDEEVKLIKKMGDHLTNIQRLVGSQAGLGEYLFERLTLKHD
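10 uM apoferritin + 50% sat. 1-AMA, PBS; cpd 10 min RT; Ex380/Em535 endpoint; normalized to free probe vs complex; 4-param Hill fit; propofol titration as pos. ctrl.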
BCR signal inh = blocks chronic active B-cell receptor signaling. ABC-DLBCL IkBa-CBG/CBR reporter, luminescence ratio, 4 h. Potency, µM (titrated, usually from 46.1 µM), for the others: top-dose activity change, negative = inhibition, actives largely listed as inhibitors. 340,000 compounds, 0.05% hits. AID 493014; active = well fitted inhibition curve with a large enough effect in the signal ratio, with a control signal flat, not every such curve was filed as active; inconclusive = small, poorly fitted or top-dose-only effect, or effect the other way, or a change in a side signal; the % refers to the signal ratio;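 also: plate controls were basal doxycycline-induced cells for no effect and cells given 10 µM MG132 for full effect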
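Compounds up to 46 uM were incubated four hours with TMD8 cells whose green CBG68 luciferase is fused to IkappaBalpha; red CBR luminescence normalised the signal, and concentration-effect curves were fitted to fusion, red and ratio data.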
ALOX12 inh = inhibitors of human 12S-lipoxygenase ALOX12; Potency, µM (series often up to 108 µM), inactives show at the highest dose activity change, negative = inhibition, hits mostly inhibitors; 580,000 compounds, 1.1% hits; P18054; purified 12hLO, xylenol orange hydroperoxide absorbance; also: % is scaled to controls: 0 for no effect and ±100 for the full control effect
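Purified human 12hLO (150 nM final) in 25 mM Hepes, 0.01% Triton X-100, pH 7.0 was preincubated 15 min at room temperature with compound. Then 40 uM arachidonic acid was added, 30 min. Hydroperoxide was read by Fe-XO absorbance ratio 573/405 nm.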
* = called active by the depositor; u = inconclusive; x = not tested or not shown; [ ] = remark or other dose. Unless noted, calls follow the shape of the dose curve; as a rule, active = well fitted curve in the direction sought with a large enough effect; inconclusive = small, poorly fitted or top-dose-only effect, or another doubt; inactive = no such curve, though single readings can be large; an effect the other way counts as inactive or inconclusive. Potency is read from the fitted curve at half-maximal effect.

SMILES	Glioma ERSR ind	Anesthetic bind	BCR signal inh	ALOX12 inh
CC(C)c1ccc(/C=C/C(=O)NC(=S)NN2CCOCC2)cc1	9.1%	-15.1%	u	u
CCOCCCNC(=O)c1cc2cc(C)ccc2nc1C	x	x	x	9.9%
COc1cc(OC)c(/C=N/n2c(C3CCCCC3)n[nH]c2=S)c(OC)c1	-7.7%	4.0%	-3.5%	u
O=C(CC(c1ccc(Cl)cc1)c1c[nH]c2ccc([N+](=O)[O-])cc12)N1CCOCC1 (configuration not stated)	x	x	x	8.91µM*
Cc1cc(SCC(=O)c2ccc3c(c2)OCCO3)nc2ccccc12	x	x	x	15.8µM*
CCOC(=O)C1=C(C)N(C[C@@H]2CC[C@@H](Cc3ccc(-c4ccccc4)cc3)O2)C(=O)NC1c1ccc(SCc2ccco2)c([N+](=O)[O-])c1 (some centres not stated)	-0.9%	x	-0.2%	17.8µM*
O=C(Nc1ccc(F)cc1)c1ccc(Cn2nc(N3CCN(c4ccccc4)CC3)ccc2=O)o1	-4.4%	-17.8%	x	u
Cc1nn(-c2cccc(Br)c2)c(C)c1[C@@H]1C=C[C@@H](NS(C)(=O)=O)C1	x	x	x	11.2µM*
Cn1sc(NC(=O)c2cccc(Cl)c2)nc1=O	8.7%	-12.6%	u	0.0%
CCCCC(=O)NC1CCN(c2cn[nH]c(=O)c2)CC1	x	x	x	11.9%
O=S(=O)(NCCc1ccc(F)cc1)c1ccc2c(c1)CCCC2	x	x	x	3.0%
Cc1cc(C)c(CNC(=O)c2cc(-c3cnn(C)c3C)cc3c2OCCN3C)c(=O)[nH]1	x	x	x	8.2%[176 µM]
Cc1cccc(C(=O)OCC(=O)Nc2ccccc2N2CCCC2=O)c1O	x	x	x	11.3%
COc1ccc(C(NC(=O)c2cccc(Cl)c2)NC(=O)c2cccc(Cl)c2)cc1	x	x	x	9.4%
Cc1ccc(-c2cnc(CCC(=O)NCC(c3cccc(F)c3)N(C)C)o2)cc1 (configuration not stated)	x	x	x	-7.6%
COC(=O)[C@@]12CCCN1[C@H](c1ccc(-c3ccc(OC)cc3)c(OC)c1)[C@@H]1C(=O)N(C)C(=O)[C@@H]12	-0.3%	x	3.0%	-20.9%
CCN(CC(=O)Nc1ccc(NC(C)=O)cc1)C(=O)c1cc2ccccc2oc1=O	-5.0%	x	0.2%	-50.0%
CC1CCN(c2ccc(NC(=O)c3ccccc3SC3CCS(=O)(=O)C3)cc2)CC1 (configuration not stated)	x	x	x	6.31µM*
COc1ccc(S(=O)(=O)NC[C@@H]2C=C(C)[C@H](CC(=O)NCc3ccc(C#N)cc3)C[C@H]2C(C)C)cc1	x	x	x	35.5µM*
O=C(NC(=S)Nc1ccc2c(c1)OCCO2)c1ccccc1	7.2%	u	u	u
COC(=O)c1ccc(C(=O)N(C)Cc2ccsc2)s1	x	x	x	11.5%
CCc1ccc(/C=C(/C#N)C(=O)c2c(C)[nH]c3ccccc23)cc1	x	x	x	14.1µM*
Cc1cc(C2=NNC(=Nc3ccccc3)SC2)c(C)n1C	0.6%	-14.5%	u	14.1µM*
N#CC1=C(N)SC(N)=C(C#N)C1c1cccc(O)c1	2.1%	-8.7%	1.6%	31.6µM*
C#Cc1cccc(NC(=O)c2ccc(OCC=C)cc2)c1	x	x	x	-57.0%
SMILES	Glioma ERSR ind	Anesthetic bind	BCR signal inh	ALOX12 inh
O=C(Cc1cccc(Cl)c1)N1CCC(c2nn(-c3ccc(F)cc3)c(=O)[nH]2)CC1	x	x	x	-19.5%
O=C(COc1ccc(F)cc1)N1CCC2(CC1)NC(=O)N(c1ccc(F)cc1)N2	x	x	x	2.51µM*
COc1ccc(C(=O)N2CCC3(CC2)NC(=O)N(c2ccccc2Cl)N3)cc1	x	x	x	2.24µM*
S=C1NC[C@H](Cc2ccccc2)N1CCCCC1CCCCC1	5.2%	-1.2%	28.7%	35.5µM*
Cc1ccccc1C(=O)N1CCC(c2nc3ccccc3o2)CC1	x	x	x	-5.8%
O=C(Cc1ccccc1)Nc1sc2c(c1C(=O)Nc1ccc(Cl)cc1)CCCC2	-3.3%	-4.5%	x	15.8µM*
Fc1ccccc1/C=N/N1CCN(Cc2ccccc2Cl)CC1	2.1%	-6.3%	2.1%	12.6µM*
CC1CCCCC1NC(=O)COC(=O)c1c2c(nc3ccccc13)/C(=C\c1ccco1)CC2 (configuration not stated)	2.6%	x	x	15.8µM*
CC(C)(Oc1nn(CC2CC2)c2ccc(CN3CCCC3)cc12)C(=O)NCC(F)(F)F	x	x	x	13.6%[176 µM]
CNC(=S)Nc1ccc(C23CC4CC(CC(C4)C2)C3)cc1	-2.0%	-7.7%	-3.9%	44.7µM*
